# Source: PubChem BioAssay (NCATS)
# “And” between values parts separate entries of the source, which are not always exact repeats. Equal entries are not always repeated. Inconclusive results are not listed. Unmarked numbers belong to inactive results. The source made the active and inactive calls. The call rests on the fitted dose curve; in most records, active means well fitted curve in the direction sought with a large enough effect; inconclusive means small, poorly fitted or top-dose-only effect, or another doubt; inactive means no such curve, though single readings can be large; an effect the other way counts as inactive or inconclusive.
# Legend:
# [1] = Viability qHTS for spleen associated tyrosine kinase inhibitor (SYKi) naive MV4-11 cells (AID 1963823); further: nearly all actives have a fitted effect of over 40% in size
# Summary of the method: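 In this viability screen, compounds acted on SYK inhibitor naive MV4-11 cells for three days (72 hr, 37 C). Remaining viable cells were measured by CellTiter-Glo luminescence following a 10 min room-temperature development.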
# [2] = Viability qHTS for spleen associated tyrosine kinase inhibitor (SYKi) drug resistant MV4-11 cells (AID 1963824); further: nearly all actives have a fitted effect of over 35% in size
# Summary of the method: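 CellTiter-Glo luminescence, read 10 min after reagent addition, reports viability after a 72 hr compound exposure. Cells are an MV4-11 line made resistant to SYK inhibition, seeded at 500 per well onto compound-containing plates.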
# [3] = Quantitative highthroughput screen to assess conditional lethalithy of NOMO1 cells grown in RPMI1640 with untreated serum (RPMI+s) (AID 1963876); further: nearly all actives have a fitted effect of over 35% in size;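 on Viability: 100% = DMSO wells and 0% = empty wells without cells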
# Summary of the method: (§1)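 Each medium arm—HPLM with 10% dialyzed FBS, or RPMI1640 with 5 mM glucose and 10% untreated or dialyzed FBS—was screened against an 11-point, 3-fold compound titration for 48 h at 37 °C, with CellTiter-Glo luminescence as endpoint.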
# [4] = Quantitative highthroughput screen to assess conditional lethalithy of NOMO1 cells grown in Human Plasma-Like Medium with dialyzed fetal bovine serum (HPLM+ds) (AID 1963878); further: nearly all actives have a fitted effect of over 35% in size;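 on Viability: 100% = DMSO wells and 0% = empty wells on each plate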
# Summary of the method: as §1
# [5] = Quantitative highthroughput screen to assess conditional lethalithy of P12 Ichikawa cells grown in Human Plasma-Like Medium with dialyzed fetal bovine serum (HPLM+ds) (AID 1963879); conditions: Potency: viability; further: nearly all actives have a fitted effect of over 35% in size; on Viability: series mostly up to about 46 µM
# Summary of the method: as §1
# [6] = Quantitative highthroughput screen to assess conditional lethalithy of P12 Ichikawa cells grown in RPMI1640 with dialyzed fetal bovine serum (RPMI+ds) (AID 1963880); conditions: Potency: P12-Ichikawa viability; further: nearly all actives have a fitted effect of over 35% in size;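 on Viability: 100% = DMSO wells and 0% = empty wells on each plate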
# Summary of the method: as §1
# [7] = Quantitative highthroughput screen to assess conditional lethalithy of SEM cells grown in RPMI1640 with unreated serum (RPMI+s) (AID 1963883); further: nearly all actives have a fitted effect of over 35% in size;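 on Viability: 100% = DMSO wells and 0% = empty wells without cells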
# Summary of the method: as §1
# [8] = Quantitative highthroughput screen to assess conditional lethalithy of SEM cells grown in RPMI1640 with dialyzed fetal bovine serum (RPMI+ds) (AID 1963884); further: nearly all actives have a fitted effect of over 35% in size;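 on Viability: series mostly up to about 46 µM; 100% = DMSO control wells and 0% = empty wells without cells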
# Summary of the method: as §1
# [9] = Quantitative highthroughput screen to assess conditional lethalithy of SEM cells grown in Human Plasma-Like Medium with dialyzed fetal bovine serum (HPLM+ds) (AID 1963882); further: nearly all actives have a fitted effect of over 35% in size; on Viability: series mostly up to about 46 µM
# Summary of the method: as §1
# [10] = Cellular viability qHTS for adrenocortical cancer (ACC) cell line NCI-H295R (AID 1963990); further: nearly all actives have a fitted effect of over 60% in size
# Summary of the method: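 Viability of NCI-H295R after 48 h of treatment (final up to 46 uM) measured through cellular ATP luminescence.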
# [11] = Quantitative highthroughput screen to assess conditional lethalithy of P12 Ichikawa cells grown in RPMI1640 with untreated serum (RPMI+s) (AID 1963881); conditions: Potency: viability; further: nearly all actives have a fitted effect of over 35% in size;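 on Viability: series mostly up to about 46 µM; 100% = DMSO wells and 0% = empty wells without cells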
# Summary of the method: as §1
# [12] = Cellular viability qHTS for adrenocortical cancer (ACC) cell line SW-13 (AID 1963989); conditions: SW-13 ACC cells viability, CellTiter-Glo, 48 h; activity (max response): hits give low values; further: nearly all actives have a fitted effect of over 65% in size;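 on activity (max response): cells grown in serum-free medium with ITS supplement; on the % scale 0 is the no-effect control and ±100 the full control effect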
# Summary of the method: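 Here, serum-free SW-13 cultures were dosed up to 46 uM. Following 48 h, ATP-dependent luminescence (CellTiter-Glo) reported viable cells, and logistic modeling produced IC50 values.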
# Potency means the concentration at half of the fitted maximal effect.
SMILES,Potency [1],Potency [2],Potency [3],Potency [4],Potency [5],Potency [6],Potency [7],Potency [8],Potency [9],Potency [10],Potency [11],activity (max response) [12],Potency [12]
CN(C)CCC=C1c2ccccc2C=Cc2ccccc21,18600 nM (active),14.8 µM (active),20.9 µM (active),18.7 µM (active),inactive,inactive,inactive,inactive,,,,,
O=C(Nc1ccccc1Br)N[C@@H]1CCN(c2ccc(C(F)(F)F)cn2)C1,14800 nM (active),23.5 µM (active),inactive,inactive,inactive,inactive,inactive,inactive,inactive,inactive,,,
Cn1cnc(=N)c2[nH]cnc21,inactive,inactive,7.43 µM (active),4.69 µM (active),7.43 µM (active),7.43 µM (active),2.35 µM (active),3.32 µM (active),3.32 µM (active),inactive,7.43 µM (active),5.87%,
Nc1ccn([C@@H]2O[C@H](CO)[C@@H](O)[C@H]2O)c(=O)n1,inactive,inactive,0.0743 µM (active),0.0166 µM (active),,,,inactive,,inactive,inactive,10.2%,
Cc1ccc(C(=O)N(CCCN)[C@@H](c2nc3cc(Cl)ccc3c(=O)n2Cc2ccccc2)C(C)C)cc1,4.2 nM (active),0.0037 µM (active),0.0013 µM (active),,0.0013 µM (active),0.0021 µM (active),0.0012 µM (active),0.0013 µM (active),0.0012 µM (active),0.0794 µM (active),0.0013 µM (active),,0.01 µM (active)
CNc1nccc(-c2cccnc2Oc2cc(C(=O)Nc3cccc(C(F)(F)F)c3)ccc2C)n1,517 nM (active) and 1.18 µM (active),1.3 µM (active) and 2.09 µM (active),inactive,,inactive,inactive,,inactive,inactive,,,,
CN(C)c1ccc(C2Nc3ccc4ccccc4c3C3=C2C(=O)CC(C)(C)C3)cc1Br (stereo not drawn),inactive,14.8 µM (active),inactive,,inactive,inactive,inactive,inactive,inactive,inactive,inactive,-5.19%,
O=C(NCC1CCCCN1)c1cc(OCC(F)(F)F)ccc1OCC(F)(F)F (stereo not drawn),inactive,inactive,0.332 µM (active),,1.87 µM (active),2.96 µM (active),,inactive,,inactive,1.66 µM (active),-4.23%,
FC(F)(F)c1ccc(CNc2ccc(Cc3c[nH]c4ncc(Cl)cc34)cn2)cn1,146 nM (active) and 417 nM (active),366 nM (active) and 833 nM (active),2.34 µM (active),,0.295 µM (active),3.31 µM (active),0.132 µM (active),1.48 µM (active),1.86 µM (active),inactive,3.71 µM (active),,
COc1cc2nccc(Oc3ccc(NC(=O)Nc4cc(C)on4)c(Cl)c3)c2cc1OC,372 nM (active),0.833 µM (active),inactive,inactive,,,3.32 µM (active),4.69 µM (active),,14.1 µM (active),,,11.2 µM (active)
COc1cc2c(cc1OC)[C@@H]1C(=O)c3ccc4c(c3O[C@@H]1CO2)C=CC(C)(C)O4,103 nM (active) and 93.4 nM (active),146 nM (active) and 166 nM (active),23.5 µM (active),,18.7 µM (active),,2.64 µM (active),16.6 µM (active),,20 µM (active),6.62 µM (active),,0.178 µM (active)
O=C(C1CCCCC1)N1CC(=O)N2CCc3ccccc3C2C1 (stereo not drawn),inactive,inactive,inactive,inactive,,,0.332 µM (active),,,inactive,,-9.94% and -6.75%,
CCN1CCN(CC(=O)Nc2ccc(-c3cccc4c(=O)cc(N5CCOCC5)oc34)c3sc4ccccc4c23)CC1,422 nM (active) and 407 nM (active),422 nM (active) and 723 nM (active),4.18 µM (active),,inactive,,1.05 µM (active),1.32 µM (active),,7.15 µM (active),,,9 µM (active)
CN[C@H]1CCc2cc(OC)c(OC)c(OC)c2-c2ccc(OC)c(=O)cc21,93.4 nM (active),0.0934 µM (active),0.0093 µM (active),,0.0118 µM (active),0.0105 µM (active),0.0083 µM (active),0.0074 µM (active),,0.0891 µM (active),0.0105 µM (active),,0.1 µM (active)
